# Fewer than 10 of roughly 2,400 compounds were called active. Not shown: some 1% with an inconclusive outcome.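 Rule for the calls: active = highest replicate activation at or above 34% and every replicate reaching that threshold; inconclusive = meets only one of the two criteria; inactive = meets neither criterion.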 These entries were drawn from the full list.
# Molecular target: Protein FosB (Mus musculus) (UniProt P13346)
# Assay: enhancers of delta FosB homodimer–AP-1 oligo binding – biochemical, fluorescence polarization, TAMRA-CDK5 oligo, cherry-picked samples, confirmation (AID 588690);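 note: higher polarization means more probe DNA bound by delta FosB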
# Conditions: purified delta FosB, at 24.9 µM, stronger effect = higher value, normalised: neutral wells 0, positive control 100
# Chain of Protein FosB (Mus musculus) (P13346 whole entry, looked up): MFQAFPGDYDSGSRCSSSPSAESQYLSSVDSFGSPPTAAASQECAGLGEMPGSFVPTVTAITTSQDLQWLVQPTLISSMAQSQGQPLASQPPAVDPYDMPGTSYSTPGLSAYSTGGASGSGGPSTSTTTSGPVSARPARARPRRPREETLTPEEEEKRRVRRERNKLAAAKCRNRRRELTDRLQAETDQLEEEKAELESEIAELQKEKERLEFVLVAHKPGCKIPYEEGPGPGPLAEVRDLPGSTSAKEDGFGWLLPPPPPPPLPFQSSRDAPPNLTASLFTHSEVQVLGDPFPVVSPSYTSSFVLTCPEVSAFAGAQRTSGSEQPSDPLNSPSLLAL
row,SMILES,activation
1,O=C(Nc1ccc(Br)cc1)c1cc(S(=O)(=O)Nc2ccccn2)ccc1Cl,0.723% (inactive)
2,COc1cccc(CNC(=O)c2nnn(CC(=O)Nc3cc(Cl)ccc3C)c2N)c1,5.89% (inactive)
3,Cc1ccc2nc(-c3ccccn3)cc(C(=O)Nc3ccc4c(c3)OCO4)c2c1,5.01% (inactive)
4,CN(C)CC(O)COc1ccc(C(C)(C)c2ccc(OCC(O)CN(C)C)cc2)cc1 (stereo unspecified),3.1% (inactive)
5,O=C(Cn1cc(-c2nnnn2-c2ccc(Cl)cc2)c(=O)c2ccccc21)c1ccccc1,0.385% (inactive)
6,CCn1c(=O)c2cc(C(=O)Nc3cccc(C(C)=O)c3)sc2c2ccccc21,8.7% (inactive)
7,CC(=O)Nc1ccc(C(=O)CSc2nnc(Cc3ccccc3)o2)cc1,1.84% (inactive)
8,O=C(N/N=C/c1cccc(O)c1)c1cc2c(ccc3ccccc32)o1,-5.62% (inactive)
9,CC(=O)c1ccc(NC(=O)C2CC(=O)Nc3nc4ccccc4n32)cc1 (stereo unspecified),-4.9% (inactive)
10,CCCCn1c(N)c(N(CCC(C)C)C(=O)COC(=O)c2ccc(CC)cc2)c(=O)[nH]c1=O,0.0735% (inactive)
11,Cc1sc2nc(CSCC(=O)Nc3c(Cl)cccc3Cl)[nH]c(=O)c2c1C,-0.487% (inactive)
12,COc1cccc(NC(=O)Cn2c3ccc(F)cc3c3nc4n(c(=O)c32)CCS4)c1,-5.72% (inactive)
13,COc1ccc(-c2cc3n(n2)CCc2nc4ccccc4n2-3)cc1,6.36% (inactive)
14,O=C(COC(=O)c1ccc(S(=O)(=O)N2CCc3ccccc3C2)cc1)NC(=O)NCc1ccco1,-0.464% (inactive)
15,O=c1c2ccccc2oc2nc(C3CCCCC3)n(Cc3ccco3)c(=O)c12,-1.5% (inactive)
16,Cc1ccc2nc(NC(=O)C3CCN(S(=O)(=O)c4ccc5c(c4)oc(=O)n5C)CC3)sc2c1,-11.8% (inactive)
17,COC(=O)c1sc2ncccc2c1OCc1ccc(Cl)cc1Cl,-1.37% (inactive)
18,O=C(N/N=C/c1ccco1)c1ccc(NC(=O)C2CC2)cc1,-0.767% (inactive)
19,O=C1c2cccc3cccc(c23)C(=O)N1c1cccc(O)c1,3.04% (inactive)
20,COc1cc2[nH]c(=O)n(Cc3ccc(C(=O)NC4CCN(Cc5ccccc5)CC4)cc3)c(=O)c2cc1OC,0.608% (inactive)
21,Cc1ccc(-c2cc(C(=O)N/N=C/C=C/c3ccccc3)n[nH]2)o1,2.21% (inactive)

row,SMILES,activation
1,COc1ccccc1NC(=O)C1=C(C)Nc2nnnn2C1c1cccc(Br)c1 (stereo unspecified),5.03% (inactive)
2,Nc1nonc1-n1nnc(C(=O)N/N=C/c2ccc(Cl)cc2)c1-c1ccc2c(c1)OCO2,1.91% (inactive)
3,COC(=O)c1ccc(C23CC4(C2)[C@H](CN(Cc2cccnc2)[C@@H]4c2ccccc2)C3c2ccc(Cl)nc2)cc1 (stereo partly specified),-13.4% (inactive)
4,COc1ccc(C(=O)Nc2c(N)nc(SCC(=O)Nc3ccc(C(C)=O)cc3)[nH]c2=O)cc1,5.95% (inactive)
5,COc1ccc(NC(=O)CCC(=O)Nc2nnc(C3CCCCC3)s2)cc1,3.71% (inactive)
6,COc1ccc(C(=O)n2nc(-c3ccc(Cl)cc3)nc2N)cc1OC,0.58% (inactive)
7,N#Cc1c(N)nc2c3c(sc(=N)c2c1N)NC(=O)CC3c1ccccc1Cl (stereo unspecified),3.21% (inactive)
8,Cc1ccc(NC(=O)COc2ccc(/C=N\NC(=O)c3cccnc3)cc2)cc1C,5.95% (inactive)
9,CCOc1ccccc1NC(=O)Cn1nnc(C(=O)NCc2cccs2)c1N,2.5% (inactive)
10,CCOc1ccc2nc(N(CCN(C)C)C(=O)c3ccc4ccccc4c3)sc2c1,-2.94% (inactive)
11,COc1ccccc1CNC(=O)Cn1c(=O)oc2cc(Cl)ccc21,5.98% (inactive)
12,O=C(Cc1ccc(-n2c(=O)c3sccc3n(Cc3ccc(F)cc3)c2=O)cc1)NCc1ccco1,7.21% (inactive)
13,COc1ccc(/C=C/C(=O)Nc2ccc(C34CC5CC(CC(O)(C5)C3)C4)cc2)cc1OC,5.41% (inactive)
14,COc1ccc(Nc2nc(NCc3ccco3)nc(N/N=C/c3ccccc3Cl)n2)cc1,2.55% (inactive)
15,Cc1ccc(-c2cc(C(=O)NCc3cn(C)nc3C)c3cc(Br)ccc3n2)cc1,-0.3% (inactive)
16,Cc1cccc(C(=O)Nc2ccccc2-c2nnn(CC(=O)Nc3ccc4c(c3)OCCO4)n2)c1,-0.9% (inactive)
17,COC(=O)c1scc(C)c1NC(=O)CSc1ccc(Cl)cc1,4.2% (inactive)
18,CC[C@@H](C)[C@@H]1CN([C@@H](C)CN2CCC[C@H]2CN2C(N)=NC[C@H]2C(C)C)C(=N)N1CCc1ccc(Cl)c(Cl)c1,-6.51% (inactive)
19,Cc1ccccc1NC(=O)c1ccc(COc2ccc3c(C)cc(=O)oc3c2)cc1,1.47% (inactive)
20,Cc1nnc(NC(=O)Nc2ccc(Cl)c(Cl)c2)s1,0.165% (inactive)
21,NC(=O)NC(=O)CSc1nc2cc([N+](=O)[O-])ccc2n1-c1cccc(C(F)(F)F)c1,3.51% (inactive)

row,SMILES,activation
1,O=C(Cn1cnc2c(nnn2Cc2ccc(F)cc2)c1=O)NCc1ccc2c(c1)OCO2,3.1% (inactive)
2,O=C(Nc1ccccc1)c1ccc(NC(=O)c2cccs2)cc1,6.7% (inactive)
3,COC(=O)c1nc2n(n1)C(c1ccc([N+](=O)[O-])cc1)C(C(=O)Nc1ccc(Cl)cc1)=C(C)N2 (stereo unspecified),2.9% (inactive)
4,COc1ccc(/C=C/C(=O)Nc2c(C)nn(C)c2C)cc1COc1ccc(Br)cc1,5.31% (inactive)
5,CCCOc1ccc(C(=O)C(CCC(CNCC)C(=O)c2ccc(OCCC)cc2)CNCC)cc1 (stereo unspecified),4.31% (inactive)
6,COc1ccc(CC(=O)Nc2ccc(C(=O)NC(C)(C)C)cc2)cc1,-6.76% (inactive)
7,CC(=O)Nc1ccc(S(=O)(=O)NCC(=O)OCc2cc(=O)oc3ccc4ccccc4c23)cc1,-1.24% (inactive)
8,O=C(CN1C(=O)c2cccc3cccc1c23)Nc1ccccc1,5.42% (inactive)
9,O=C(COc1coc(CN2CCN(c3ccccc3F)CC2)cc1=O)N1CCc2ccccc21,-0.869% (inactive)
10,CCOc1ccc(-n2c(SCC(=O)Nc3ccc(OC)cc3)nc3sc4c(c3c2=O)CCN(C)C4)cc1,-0.551% (inactive)
11,C#CCOCCOCCOCCNc1nc(N2CCN(C(=O)C(Cc3ccc(O)cc3)n3cc(C(N)CC(C)C)nn3)CC2)nc(N2CCN(C(=O)C(Cc3ccc(O)cc3)n3cc(C(N)C(C)CC)nn3)CC2)n1 (stereo unspecified),2.47% (inactive)
12,CN(C)CCN(C(=O)CN1C(=O)c2ccccc2C1=O)c1nc2cc3c(cc2s1)OCCO3,0.813% (inactive)
13,Cc1ccc(NC(=O)COc2ccc(/C=C3/NC(=O)NC3=O)cc2)cc1,2.85% (inactive)
14,O=C(Nc1cccnc1Cl)c1cc(-c2ccccc2O)on1,-0.741% (inactive)
15,CCOC(=O)C1=C(O)/C(=C/c2ccc(OCC(=O)Nc3ccc(C)cc3)cc2)N=C1C,3.13% (inactive)
16,c1ccc(C[C@H]2CNCCN2CCC23CC4CC(CC(C4)C2)C3)cc1,2.28% (inactive)
17,COc1ccc(CNC(=O)c2nnn(CC(=O)Nc3cc(C)cc(C)c3)c2N)cc1,3.37% (inactive)
18,Cc1ccc(S(=O)(=O)N2CCC(Oc3ccc(-n4cnnn4)cc3)CC2)cc1,-4.91% (inactive)
19,Cn1cccc1/C=C1\SC(=O)N(CC(=O)Nc2ccc(F)cc2)C1=O,0.105% (inactive)
20,COc1ccc(/C=C/C(=O)OCC(=O)N2CCN(S(=O)(=O)c3ccc(C)cc3C)CC2)cc1OC,-0.0445% (inactive)
21,O=C(Cn1nnc(-c2ccc3c(c2)OCO3)n1)NCc1ccco1,-2.21% (inactive)

row,SMILES,activation
1,Nc1nc(SCC(=O)Nc2cc(C(F)(F)F)ccc2Cl)[nH]c(=O)c1NC(=O)c1ccco1,-8.35% (inactive)
2,O=C(N/N=C/c1cccc(Br)c1)c1ccc(N2CCCC2=O)cc1,3.06% (inactive)
3,Nc1ccc(C(=O)OCC(=O)NC2CCCc3ccccc32)cc1[N+](=O)[O-] (stereo unspecified),0.712% (inactive)
4,COc1ccc(Br)cc1C(=O)NC(=S)Nc1cc(-c2nc3ccccc3[nH]2)ccc1C,-0.0125% (inactive)
5,COc1cccc(OCc2cc(/C=N/NC(=O)c3nc(Cl)c(Cl)c(N)c3Cl)ccc2OC)c1,1.13% (inactive)
6,Cc1cc(C)c2nc3nc(C)cc(C)c3c(N)c2c1,0.483% (inactive)
7,O=C(Nc1ccccc1)Nc1nnc(COc2ccccc2F)s1,-9.71% (inactive)
8,Cc1ccc(OCC(=O)Nc2ccccc2C(=O)NC2CC2)cc1C,1.23% (inactive)
9,COc1ccc(-c2cc(=O)c3c(O)cc(O[C@@H]4O[C@H](CO[C@@H]5O[C@@H](C)[C@H](O)[C@@H](O)[C@H]5O)[C@@H](O)[C@H](O)[C@H]4O)cc3o2)cc1O,0.468% (inactive)
10,O=C(Nc1ccc(S(=O)(=O)N2CCc3ccccc3C2)cc1)c1ccccc1,6.54% (inactive)
11,NC(N)=Nc1nc2ccc(Br)cc2c(=O)[nH]1,-0.0365% (inactive)
12,Cc1cc(NC(=O)Nc2c[nH]c(=O)[nH]c2=O)ccc1Br,7.25% (inactive)
13,CCN1CCN(c2cc3nc(C)n(Cc4ccccc4)c(=O)c3cc2NC(=O)c2ccccc2F)CC1,3.66% (inactive)
14,C=CCn1c(=NC(=O)c2ccc(S(=O)(=O)N3CCCC3)cc2)sc2cc(NC(C)=O)ccc21,2.06% (inactive)
15,CS(=O)(=O)c1ccc(-c2nnn(CC(=O)Nc3ccc4c(c3)OCCO4)n2)cc1,2.96% (inactive)
16,CC(=O)Nc1ccc(NC(=O)COc2ccccc2C(=O)Nc2cccc(Cl)c2Cl)cc1,-3.31% (inactive)
17,Cn1c(=O)oc2cc(S(=O)(=O)N3CCC(C(=O)Nc4ccc(OC(F)(F)F)cc4)CC3)ccc21,3.32% (inactive)
18,Cc1ccc(C(=O)NNC(=O)c2cc3cc4ccccc4nc3s2)cc1,-0.255% (inactive)

# Source: PubChem BioAssay AID588690 (Broad Institute, 2011)
